This is part of a sample that, as a whole, favours compounds with a hit. Of some 79,000 tested, about 15% had one in any assay. No stated cut-off is given here; in the data, active means growth inhibition above about 70%; inactive means the rest.
Key:
[1] = NCI Yeast Anticancer Drug Screen. Data for the rad50 strain (AID 155);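 further: 0% = growth of vehicle-only cultures of the same strain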; details: S. cerevisiae rad50 strain growth inhibition, stronger effect = higher value; at 50.0 µM unless noted
Outline: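 Relative growth inhibition (compound vs vehicle) was measured in yeast with a defined repair-gene alteration.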

[2] = NCI Yeast Anticancer Drug Screen. Data for the mec2-1 strain (AID 157); details: S. cerevisiae mec2-1 strain, stronger effect = higher value; at 50.0 µM unless noted
Outline: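 Growth inhibition is read against vehicle-treated controls after compound exposure of the mec2-1 yeast strain, which is defective in DNA damage repair or cell cycle control.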

[3] = NCI Yeast Anticancer Drug Screen. Data for the sgs1 mgt1 strain (AID 161);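 further: 0% = growth of cultures given vehicle only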; details: S. cerevisiae sgs1 mgt1 strain, stronger effect = higher value; at 50.0 µM unless noted
Outline: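 Compounds are added to genetically altered yeast, and growth is compared with cultures given vehicle alone to give percent inhibition.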

[4] = NCI Yeast Anticancer Drug Screen. Data for the cln2 rad14 strain (AID 165);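 further: 0% = growth equal to vehicle treated cultures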; details: S. cerevisiae cln2 rad14 strain, stronger effect = higher value; at 50.0 µM unless noted
Outline: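 Growth inhibition, relative to vehicle-treated controls, is the read-out. The test organism is a yeast strain with defined genetic alterations, cln2 rad14.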

[5] = NCI Yeast Anticancer Drug Screen. Data for the bub3 strain (AID 167); details: S. cerevisiae bub3 mutant strain, stronger effect = higher value; at 50.0 µM unless noted
Outline: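 Screening used yeast with an engineered genetic alteration affecting cell cycle control. Compound-exposed cultures were compared with vehicle cultures, and reduced growth was taken as inhibition.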

[6] = NCI Yeast Anticancer Drug Screen. Data for the mlh1 rad18 strain (AID 175); details: S. cerevisiae mlh1 rad18 strain growth inhibition, stronger effect = higher value; at 50.0 µM unless noted
Outline: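 Cells of a genetically altered yeast strain, deficient in DNA damage repair, were treated with compound. Their growth was then compared with that of vehicle-treated cultures to give inhibition.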

Measured: growth inhibition

O=C(Cc1ccccc1)NCc1ccco1
inactive: [1] -3.25% | [2] 8.55% | [3] -11.6% | [4] -10.9% | [5] -7.45% | [6] 7.3%

Clc1cccc(/C=N\N=C\c2cccc(Cl)c2)c1
inactive: [1] -4.6% | [2] -7.75% | [3] 6.3% | [4] -8.75% | [5] -1.95% | [6] 5.45%

CCOC(=O)Cn1cncc1C
inactive: [1] -33.6% | [2] -6.6% | [3] -13.5% | [4] -73.6% | [5] -3.4% | [6] -7.1%

COc1c(Cl)cc(C(c2cc(Cl)c(OC)c(Cl)c2)C(Cl)(Cl)Cl)cc1Cl
inactive: [1] -11.7% | [2] -16.4% | [3] -13% | [4] -23.7% | [5] -3.95% | [6] 10.4%

O=Cc1ccc(N2CCOCC2)cc1
inactive: [1] 9.2% | [2] -2.1% | [3] -11.2% | [4] -29.6% | [5] -18.9% | [6] 1.95%

O=C(O)C1CC1c1ccc2c(c1)OCO2 (stereo unspecified)
inactive: [1] -11.8% | [2] -10.4% | [3] 7.2% | [4] -34% | [5] -33.9% | [6] 1.35%

CCOC(=O)NC(=O)c1cn(CCSCCOC(=O)NCCCCCCNC(=O)OCCSCCn2cc(C(=O)NC(=O)OCC)c(=O)n(C)c2=O)c(=O)n(C)c1=O
inactive: [1] -26% | [2] -10.6% | [3] -29.7% | [4] 7.9% | [5] -0.35% | [6] -18.4%

CCOC(=O)c1c(NS(=O)(=O)c2ccc(C)cc2)sc(C)c1-c1ccccc1
inactive: [1] -21.4% | [2] -0.45% | [3] -6.2% | [4] 67.8% | [5] 6.85% | [6] -3.65%

CC(C)c1ccc(C2NC(c3ccccc3)c3c(ccc4ccccc34)O2)cc1 (stereo unspecified)
inactive: [1] 36.9% | [2] -4.85% | [3] 6.1% | [4] 0.5% | [5] -1.6% | [6] -1.65%

CC(C)C(C(N)=O)(C(=O)O)C(C)C
inactive: [1] -4.25% | [2] 4.05% | [3] 4.6% | [4] 5.2% | [5] -5.5% | [6] 6.85%

C/C=C/Cc1n[nH]c(=O)c2c(C)[nH]nc12
inactive: [1] -13% | [2] -13.4% | [3] -9.55% | [4] -13.8% | [5] -5.85% | [6] -17.9%

Cc1cc(Cl)ccc1NC(=O)C(=O)Cc1ccc([N+](=O)[O-])c([N+](=O)[O-])c1CC(=O)C(=O)Nc1ccc(Cl)cc1C
inactive: [1] -10.6% | [2] -30.4% | [3] -13.6% | [4] -7.8% | [5] 18.6% | [6] 7%

O=C(Nc1ccc(Nc2ccc3c(c2)C(=O)c2ccccc2C3=O)c2c1C(=O)c1ccccc1C2=O)c1ccccc1
inactive: [1] -35.7% | [2] -15.2% | [3] -15.3% | [4] -36.7% | [5] -15.2% | [6] -25.6%

Nc1cccc2c1nc(NCCO)c1ccccc12
inactive: [1] 23.8% | [2] 3.5% | [3] -15.6% | [4] -4.5% | [5] 10.7% | [6] 49.1%

Nc1cc(Nc2ccccc2)nc(=O)[nH]1
inactive: [1] -3.1% | [2] -0.55% | [3] -4.85% | [4] -75.2% | [5] -7.1% | [6] 5.2%

CCOC(=O)CCN(CCC(=O)OCC)N(C)C
inactive: [1] 2.55% | [2] -6.45% | [3] -4.6% | [4] -8.85% | [5] 5.8% | [6] 2.8%

O=[N+]([O-])c1ccccc1N1CCCCC1
inactive: [1] 23.9% | [2] 7.05% | [3] 14.9% | [4] 25.6% | [5] -4.05% | [6] 27.2%

CCCCC(C)(C)SCCC(=O)O
inactive: [1] 11.2% | [2] -7.25% | [3] 14.9% | [4] 10.9% | [5] 5.6% | [6] -5.35%

C[C@@]1([N+](=O)[O-])CC2CCC1C2 (stereo partly specified)
inactive: [1] -3.9% | [2] -12.5% | [3] -16.4% | [4] -6.45% | [5] 2.55% | [6] -9.55%

CC12CCC(=O)C=C1CCCC2=O (stereo unspecified)
inactive: [1] -7.6% | [2] -12.3% | [3] -11.6% | [4] -14.7% | [5] -7.75% | [6] -3.4%

CCOC(=O)Cc1nc2ccccc2[nH]1
inactive: [1] 4.4% | [2] -7.85% | [3] -13.2% | [4] -103% | [5] -12.2% | [6] -3.2%
